Compound activity from PubChem BioAssay.
NS1 function inh: influenza NS1 inhibition; hit rate 0.4% among 270,000; Potency, µM (series often up to 46.1 µM), for the others: at the top dose activity, positive = more growth; calls by dose curve; note: potency is the fitted concentration of half-maximal effect; actives are rising curves; nearly all actives have a fitted effect of over 50% in size
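Growth recovery, yeast-based: influenza A NS1 expressed in S. cerevisiae causes slow growth, and suppressors are detected by OD600. The parent strain without NS1 is used as positive control.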
Shiga inhibitor: blocks Shiga toxin action in Vero cells. Vero cells, Shiga toxin protein synthesis inhibition reporter. inhibition, % at 38.7 µM. hit rate 9.2% among 290,000. AID 2315; in the data active = inhibition mostly above about 28%, no sharp cut-off; inactive = mostly below about 43%; note: 0% is about no effect
CHX counter: affects cycloheximide protein synthesis inhibition readout, counter-screen; hit rate 12% among 300,000; max response, %; cell reporter, cycloheximide protein synthesis inhibition counterscreen; AID 2314; in the data active = max response mostly above about 13%, no sharp cut-off; inactive = mostly below about 14%; note: read at 38.3 µM for the half of the compounds with a filed dose; 0% is about no effect
AmpC detergent: blocks E. coli AmpC beta-lactamase in detergent assay | P00811 | AmpC hydrolysis of nitrocefin, absorbance 480 nm, 0.01% Triton | Potency, µM (top dose mostly 114 µM), without a hit: at the top dose activity change, negative = inhibition, hits mostly inhibitors | hit rate 0.041% among 370,000;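 note: potency is the fitted concentration of half-maximal effect; 0% = no-compound wells and -100% = no-enzyme wells; nearly all actives have a fitted effect of over 25% in size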
Target sequence (P00811 whole entry, looked up): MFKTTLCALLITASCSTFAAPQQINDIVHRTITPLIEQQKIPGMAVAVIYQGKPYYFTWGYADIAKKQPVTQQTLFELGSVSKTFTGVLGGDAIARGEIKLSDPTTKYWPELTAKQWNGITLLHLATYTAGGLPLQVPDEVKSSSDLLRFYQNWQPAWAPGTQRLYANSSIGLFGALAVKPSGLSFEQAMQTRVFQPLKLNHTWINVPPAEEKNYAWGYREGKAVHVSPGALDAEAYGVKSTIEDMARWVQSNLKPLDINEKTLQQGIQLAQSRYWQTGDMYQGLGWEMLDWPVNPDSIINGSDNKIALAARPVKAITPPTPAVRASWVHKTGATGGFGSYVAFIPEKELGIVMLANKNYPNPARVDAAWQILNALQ
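AmpC (5.3 nM in the dispensed reagent) in 20 mM phosphate pH 7.0 with 0.01% (detergent screen) or 0.0001% Triton X-100 was preincubated with compounds for 15 min at room temperature. Nitrocefin was then added from an 800 uM solution, and hydrolysis was followed at 480 nm.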
AmpC no deterg: AmpC beta-lactamase inhibition without detergent; P00811; AmpC nitrocefin hydrolysis, absorbance 480 nm, 0.0001% Triton; Potency, µM (doses to about 57.1 µM), without a hit: at the top dose activity change, negative = inhibition, actives largely listed as inhibitors; hit rate 0.52% among 330,000;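 note: potency is the fitted concentration of half-maximal effect; plate controls were no compound for no effect and no enzyme for full effect; nearly all actives have a fitted effect of over 20% in size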
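20 mM phosphate pH 7.0 + 0.01% (detergent screen) or 0.0001% Triton X-100; 5.3 nM AmpC reagent; cpd preinc 15 min RT; nitrocefin (800 uM stock) to start; A480 q20 s × 4 min; Activity was normalised to no-enzyme and no-compound control wells.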
Numbers without * were called inactive; u = inconclusive; x = no result given; [ ] = another dose, or the depositor's remark. The full list was thinned out, with hits kept by preference. Unless noted, calls come from the whole dose curve; as a rule, active = well fitted curve in the direction sought with a large enough effect; inconclusive = small, poorly fitted or top-dose-only effect, or another doubt; inactive = no such curve, though single readings can be large; an effect the other way counts as inactive or inconclusive.

SMILES	NS1 function inh	Shiga inhibitor	CHX counter	AmpC detergent	AmpC no deterg
Cc1ccc(NC(=O)CCS(=O)(=O)c2ccc3c(c2)oc(=O)n3C)c(Br)c1	x	x	x	0%	x
Cc1cc(C)nc(OC(=O)c2ccc(Cl)cc2Cl)n1	2%	-17	17*	-12%	-5%
COc1c(Cl)cnn(-c2ccc(C)cc2)c1=O	0%	66*	25*	3%	-15%
Cc1cccnc1CCNC(=O)c1ccc(OC2CCN(Cc3ccccn3)CC2)cc1	u	60	18*	4%	45%
CCN(Cc1ccccc1)c1ccc(/C=N/NS(=O)(=O)c2ccc(C)c([N+](=O)[O-])c2)cc1	16%	0	5	-3%	-31%
Cc1ccc(C)c(OCCOCCn2c(-c3ccc(Br)cc3)nc3ccccc3c2=O)c1C	x	x	x	1%	x
CC(=O)Nc1ccccc1-c1nnn(CC(=O)Nc2ccc3c(c2)OCCO3)n1	-68%	45	24*	-2%	143%
O=C(CN1CCCCC1)Nc1nnc(-c2ccc([N+](=O)[O-])cc2)s1	-3%	56	21*	4%	-37%
O=C(Nc1nnc(SCc2ccccc2)s1)c1cccc([N+](=O)[O-])c1	-8%	11	5	-2%	-21%
CCCCn1c(=O)c2oc3ccccc3c2n(Cc2ccc(C)cc2)c1=O	x	x	x	10%	x
CC(=O)N1CCN(c2ccc(NC(=O)c3ccccc3Br)cc2Cl)CC1	-14%	5	1	-5%	2%
CC(=O)c1sc(N/N=C\c2ccc(N(C)C)cc2)nc1C	-2%	x	31*	u	-21%
Cc1cc(C)cc(-n2ccn(CC(=O)Nc3ccccc3F)c(=O)c2=O)c1	x	x	x	7%	x
COc1ccc(Cn2c3nc4ccccc4nc3c3c(=O)n(Cc4ccco4)cnc32)cc1	8.9µM*	33	11	0%	0%
CCc1nnc(NC(=O)C(C)C)s1	0%	-9	-4	-14%	-11%
O=C(Cc1noc2ccccc12)Nc1ccc(Cl)cc1	-35%	22	35*	-4%	-22%
Cc1ccccc1-n1c(SCC(=O)NC(N)=O)nc2sc(-c3ccccc3)cc2c1=O	27%	24	18*	1%	-28%
C=CCn1cnc2c(oc3ccccc32)c1=O	-4%	36	25*	-4%	-8%
Cc1c(C(=O)N2CCN(C(=O)c3ccccc3)CC2)oc2ccc(F)cc12	x	x	x	-13%	9%
Cc1ccccc1CS(=O)(=O)Cc1ccc(C(=O)NCCc2ccccc2)o1	-12%	12	23*	-1%	14%
CCOC(=O)c1cccc(NC(=O)CCSCCc2ccccn2)c1	x	x	x	-3%	x
Fc1ccccc1-c1nc2ncccc2o1	-7%	58*	23*	-7%	-15%
Cc1cc(C)nc(NC(=O)c2c(-c3ccccc3Cl)noc2C)c1	-7%	1	-3	u	-12%
CCCCN(Cc1ccco1)C(=O)Cn1ncc2c([nH]c3ccccc32)c1=O	x	x	x	11%	x
Cc1nn(C)c(C(=O)N/N=C/c2cc3c(cc2Br)OCO3)c1Br	11%	-4	-2	u	-1%
SMILES	NS1 function inh	Shiga inhibitor	CHX counter	AmpC detergent	AmpC no deterg
Cc1ccc2cc3cc(C(=O)N4CCN(c5ccc(Cl)cc5)CC4)oc3nc2c1	x	x	x	3%	x
O=C(Cc1ccccc1Cl)N/N=C/c1cccnc1	-4%	-25	1	1%	-24%
S=c1[nH]nc(COc2ccc3ccccc3c2)o1	-16%	43*	15	u	-26%
Cc1ccc2nc(C)cc(C(=O)OCC(=O)Nc3c(C)n(C)n(-c4ccccc4)c3=O)c2c1	x	-7	-2	0%	-4%
Cc1cc(NC(=O)CSc2nc3ccsc3c(=O)n2NC(=O)c2ccccc2)no1	-19%	37*	36*	-2%	-32%
N/C(=N\OC(=O)c1cccc(F)c1)c1ccccc1	-4%	93*	88*	7%	-15%
Cn1c(=O)oc2cc(S(=O)(=O)N3CCCC(C(=O)N4CC=C(c5ccccc5)CC4)C3)ccc21 (stereo unspecified)	10µM*	-6	-5	-9%	77%
COC(=O)c1sc2nc(C)nc(SCC(=O)C(C)(C)C)c2c1C	x	52	38*	14%	-16%
CCCn1c(N)c(C(=O)CSc2nc(C)cs2)c(=O)n(C)c1=O	0%	9	23*	-4%	-12%
O=C(/C=C/c1ccc(F)cc1)N1CCCN(C(=O)/C=C/c2ccc(F)cc2)CC1	-8%	1	5	6%	101%
CC(=O)c1ccc(N2CCN(C(=O)c3cc(C)on3)CC2)cc1	u	14	12	-6%	-10%
Cc1c(C(=O)Nc2ccc3c(c2)OCO3)oc2ccccc12	-69%	121*	43	-15%	-33%
O=C(Nc1cccc(O)c1)c1cc(-c2ccco2)on1	-13%	49*	22*	0%	u
CCCCCCCCCCCCCCCCCCNC(=O)OCC(COP(=O)([O-])OCC[n+]1ccsc1)OC (stereo unspecified)	2%	x	x	x	x
O=C(O)c1cc(-c2c[nH]c3ccccc23)nc2cc3ccccc3cc12	6%	67*	36*	-6%	-47%
O=C(C1=C(O)C(=O)N(CCN2CCOCC2)C1c1ccccn1)c1cccs1 (stereo unspecified)	16%	36*	28*	u	-11%
Cc1ccc(CCNC(=O)CSCc2nc(-c3ccc(C)cc3)oc2C)cc1	x	x	x	9%	x
CCOc1ccc(C2C(=O)N(C3CCCCCC3)CC(=O)N2CCc2ccccc2)cc1OC (stereo unspecified)	x	x	x	0%	x
CC(=O)Nc1ccc(S(=O)(=O)N2CCN(C(=O)c3ccco3)CC2)cc1	0%	-5	21*	-3%	-13%
COc1ccc(C)cc1NC(=O)C1CCN(S(=O)(=O)c2c(C)noc2/C=C/c2ccco2)CC1	x	x	x	2%	x
CC(=O)N1CCc2c(sc3c2c(=O)n(CCc2ccccc2)c(=O)n3Cc2ccc(F)cc2)C1	x	x	x	16%	x
CC(C)=CCCC(C)NC(=O)NC1CCCCC1 (stereo unspecified)	-6%	38	23*	0%	-23%
Cc1ccc(C(=O)CSc2nnc(C3CC3)n2C2CC2)s1	x	x	x	0%	-11%
Nc1c(C(=O)NC2CCCC2)c2nc3ccccc3nc2n1N	-9%	43*	71*	u	18%
COc1ccc(CC(=O)Nc2ccc(-c3noc(-c4cc(OC)c(OC)c(OC)c4)n3)cc2)cc1	-1%	10	1	u	-11%
SMILES	NS1 function inh	Shiga inhibitor	CHX counter	AmpC detergent	AmpC no deterg
S=C(NCCc1ccccc1)NCCc1cnc[nH]1	19%	x	16*	-11%	-9%
O=C(/C=C/c1ccccc1)NCc1ccco1	-2%	69*	30*	10%	-11%
O=C(CCC1N=C2c3ccccc3N=C(SCc3cccc(F)c3)N2C1=O)NC1CCCCC1 (stereo unspecified)	x	x	x	-6%	x
O=C1COc2ccc(C(=O)COC(=O)c3ccc([N+](=O)[O-])cc3Cl)cc2N1	x	x	x	3%	-18%
Nn1cnnc1N/N=C/c1ccccc1C(F)(F)F	-3%	4	5	5%	1%
Nc1nc(N)nc(-c2cc(O)ccc2O)n1	x	x	x	-8%	-13%
COCCN1CCN(Cc2ccc(C(=O)NC(C)C)cc2)C(=O)C1=O	x	x	x	12%	x
